In test [1] the target is Norway rat Vesicular Monoamine Transporter (VMAT2), neurotransmitter transporter, Slc18a2 (gene 25549) (UniProt Q01827). Description: NVS_TR_rVMAT2: NovaScreen (NVS) Transporter Assay for Norway rat Vesicular Monoamine Transporter (VMAT2), neurotransmitter transporter (AID 2283376).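 Note: actives lower the bound radioligand signal below the DMSO level.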 The gist of the method:
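Rat forebrain tissue preparation used in a cell-free radioligand binding format; displacement read by filter-based scintillation counting 1 hour after dosing. Primary screen in duplicate at 25 uM, actives then run in concentration series; loss of signal versus DMSO baseline.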

Test [2] has as its target Peroxisome proliferator-activated receptor gamma (Homo sapiens) (UniProt P37231). Description: NVS_NR_hPPARg: NovaScreen (NVS) Nuclear Receptor Binding Assay for human Peroxisome Proliferator-activated Receptor gamma (PPARg) (AID 2283370). The gist of the method:
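Chemicals were tested first in duplicate at 25 uM, then in concentration series if active. Binding to cell-free PPARg protein was measured by fluorescence polarization after 2 h, with loss of signal scored against DMSO.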

Test [3] addresses Estrogen receptor beta (Homo sapiens) (UniProt Q92731). Description: OT_ER_ERbERb_1440: Odyssey Thera (OT) 24-hour HEK293T Protein-Complementation Assay for Estrogen Receptor-beta/-beta Homodimer (AID 2283380).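 Note: fluorescence gain from ER beta LBD homodimer complementation read by laser scanning cytometry; scored as signal increase over DMSO baseline for both agonists and antagonists.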 The gist of the method: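 HEK293T cells stably expressing human ER-beta LBD (aa 310-547) PCA homodimer pair, dosed 24 h; formaldehyde-fixed, Draq5-stained. Readout: increase in nuclear (agonist) or nuclear plus cytoplasmic (antagonist) fluorescence intensity versus DMSO, gain-of-signal fitting.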

For test [4], the target named is Estrogen receptor (Homo sapiens) (UniProt P03372). Kind of test: OT_ERa_GFPERaERE_0480: Odyssey Thera (OT) 8-hour HeLa Transcription Induction Assay for Estrogen Receptor (AID 2283381; active = hit-call score of the fitted dose curve at least 0.9, where 1 is the maximum; inactive = score below 0.9). The essentials:
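Cells (HeLa) receive compound; after 8 h, reporter fluorescence is imaged and quantified by high-content analysis. Gain-of-signal relative to DMSO gives the endpoint.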

Test [5] shares this target. Kind of test: OT_ERa_GFPERaERE_0120: Odyssey Thera (OT) 2-hour HeLa Transcription Induction Assay for Estrogen Receptor (AID 2283382). The essentials: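 Measures ESR1 pathway reporter gain-of-signal in HeLa cells after a 2-hour treatment, detected as fluorescent protein induction by microscopy, DMSO as baseline.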
For test [6], the target named is Bile acid receptor (Homo sapiens) (UniProt Q96RI1). Description: OT_FXR_FXRSRC1_0480: Odyssey Thera (OT) 8-hour HEK293T Protein-Complementation Assay for Farnesoid X receptor/SRC-1 Co-activator (AID 2283383). The gist of the method:
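Co-activator recruitment to FXR was measured in living HEK293T cells, where interaction of the two fused partners restored an active fluorescent reporter. Signal gain after 8 h treatment was referenced to DMSO.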

Test [7] concerns the target guinea pig Sigma Receptor, Non-selective Binding, SIGMAR1 (gene 100135589) (UniProt Q60492). Kind of test: NVS_OR_gSIGMA_NonSelective: NovaScreen (NVS) Nuclear Receptor Binding Assay for guinea pig Sigma Receptor, Non-selective Binding (AID 2283367). The gist of the method: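 Guinea pig brain membranes, cell-free radioligand binding; read 1 h after dosing by filter-based scintillation counting. Loss of signal vs DMSO baseline taken as displacement. Primary screen single concentration 25 uM in duplicate; actives retested in concentration series.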

For test [8], the target named is rat Serotonin Transporter (SERT), Slc6a4 (gene 25553) (UniProt P31652). Description: NVS_TR_rSERT: NovaScreen (NVS) Transporter Assay for rat Serotonin Transporter (SERT) (AID 2283375). The gist of the method:
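Filtration-based radiodetection quantified loss of specific radioligand binding in rat forebrain membranes after 1 hour of chemical exposure, relative to DMSO. Chemicals were first tested in duplicate at 25 uM.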

In test [9] the target is human Norepinephrine Transporter (NET), SLC6A2 (gene 6530) (UniProt P23975). Kind of test: NVS_TR_hNET: NovaScreen (NVS) Transporter Assay for human Norepinephrine Transporter (NET) (AID 2283377).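 Note: cell-free membrane protein extracted from CHO cells expressing human NET.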 The gist of the method: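 Radioligand binding to human NET in cell-free CHO-derived protein preparations, read by filter-based scintillation counting 1 hour after dosing. Loss of signal versus DMSO baseline indicated displacement; primary screening in duplicate at 25 uM, actives then titrated.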

The target in test [10] is mouse Estrogen Receptor alpha (Era), Esr1 (gene 13982) (UniProt P19785). Description: NVS_NR_mERa: NovaScreen (NVS) Nuclear Receptor Binding Assay for mouse Estrogen Receptor alpha (Era) (AID 2283378).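 Note: hit means loss of bound radioligand signal relative to DMSO.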 The essentials: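 Extracted mouse Era incubated with tritiated or iodinated radioligand plus test chemical, 18 h. Bound fraction separated on filters, counted by scintillation. DMSO = negative control/baseline; duplicate single-point at 25 uM, then concentration-response follow-up.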

Test [11] concerns the target Bile acid receptor (Homo sapiens) (UniProt Q96RI1). Description: OT_FXR_FXRSRC1_1440: Odyssey Thera (OT) 24-hour HEK293T Protein-Complementation Assay for Farnesoid X receptor/SRC-1 Co-activator (AID 2283384). The gist of the method:
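Cell-based binding reporter: interaction of FXR with SRC-1 brings reporter fragments together, giving a fluorescence signal read 24 h after dosing of HEK293T cells.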

Test [12] addresses Agonist Androgen Response Element (ARE), AR (gene 367) (UniProt P10275). Kind of test: OT_AR_ARELUC_AG_1440: Odyssey Thera (OT) 24-hour CHO-K1 Luciferase Assay for Agonist Androgen Response Element (ARE) (AID 2283379). The essentials: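 Seed CHO-K1 cells; dose compounds for 24 h; add D-luciferin plus ATP in PBS; read luminescence. Signal increase relative to vehicle defines agonist activity, with at least 3 replicate wells per sample.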

The target in test [13] is Retinoic acid receptor RXR-alpha (Homo sapiens) (UniProt P19793). Description: OT_NURR1_NURR1RXRa_0480: Odyssey Thera (OT) 8-hour HEK293T Protein Complementation Assay for Nurr1/retinoid X receptor (RXR) (AID 2283385). The essentials: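 Compounds are applied to HEK293T cells carrying Nurr1 and RXRα linked to reporter fragments. After 8 h, fluorescence intensity reports heterodimer formation, with DMSO as baseline.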

The structures appear in SMILES notation. Inconclusive results are not listed. The source made the active and inactive calls. Rule for the calls, unless noted: active = hit-call score of the fitted dose curve at least 0.9, where 1 is the maximum; inconclusive = response in the unintended direction; inactive = score below 0.9.

What is called AC50 is the concentration giving half of the maximal activity seen.

Chain of Estrogen receptor beta (Homo sapiens) (Q92731 whole entry, looked up, the tested form may be a part): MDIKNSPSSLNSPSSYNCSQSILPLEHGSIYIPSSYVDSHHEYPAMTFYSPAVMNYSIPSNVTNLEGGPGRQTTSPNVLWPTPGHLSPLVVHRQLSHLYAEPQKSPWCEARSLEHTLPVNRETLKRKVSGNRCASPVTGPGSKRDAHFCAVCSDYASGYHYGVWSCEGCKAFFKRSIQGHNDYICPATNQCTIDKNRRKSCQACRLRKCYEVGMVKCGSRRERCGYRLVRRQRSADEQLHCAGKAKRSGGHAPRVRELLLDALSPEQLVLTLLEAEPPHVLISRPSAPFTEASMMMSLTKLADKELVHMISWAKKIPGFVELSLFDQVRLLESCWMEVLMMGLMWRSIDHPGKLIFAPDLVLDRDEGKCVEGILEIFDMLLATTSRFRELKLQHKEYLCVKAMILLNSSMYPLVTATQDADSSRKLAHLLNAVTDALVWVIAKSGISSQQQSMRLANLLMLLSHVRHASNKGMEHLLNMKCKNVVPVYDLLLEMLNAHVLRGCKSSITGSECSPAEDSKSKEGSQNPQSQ
Chain of human Norepinephrine Transporter (NET), SLC6A2 (gene 6530) (P23975 whole entry, looked up): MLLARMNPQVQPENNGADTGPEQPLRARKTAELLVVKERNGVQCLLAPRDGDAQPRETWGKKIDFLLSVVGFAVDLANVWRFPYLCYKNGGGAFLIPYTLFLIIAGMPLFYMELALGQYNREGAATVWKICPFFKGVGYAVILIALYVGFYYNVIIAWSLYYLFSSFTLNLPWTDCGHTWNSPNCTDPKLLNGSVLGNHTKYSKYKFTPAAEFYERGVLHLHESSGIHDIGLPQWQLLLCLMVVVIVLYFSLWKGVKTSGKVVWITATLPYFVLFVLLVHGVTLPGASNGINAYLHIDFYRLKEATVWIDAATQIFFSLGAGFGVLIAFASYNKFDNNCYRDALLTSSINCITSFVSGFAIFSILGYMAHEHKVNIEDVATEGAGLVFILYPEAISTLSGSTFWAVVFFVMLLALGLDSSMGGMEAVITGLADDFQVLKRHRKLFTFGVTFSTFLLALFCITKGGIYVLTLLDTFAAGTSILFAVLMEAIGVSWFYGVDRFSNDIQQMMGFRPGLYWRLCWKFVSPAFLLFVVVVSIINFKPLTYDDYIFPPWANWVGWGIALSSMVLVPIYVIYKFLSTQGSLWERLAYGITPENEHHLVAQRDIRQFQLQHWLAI
Chain of Agonist Androgen Response Element (ARE), AR (gene 367) (P10275 whole entry, looked up): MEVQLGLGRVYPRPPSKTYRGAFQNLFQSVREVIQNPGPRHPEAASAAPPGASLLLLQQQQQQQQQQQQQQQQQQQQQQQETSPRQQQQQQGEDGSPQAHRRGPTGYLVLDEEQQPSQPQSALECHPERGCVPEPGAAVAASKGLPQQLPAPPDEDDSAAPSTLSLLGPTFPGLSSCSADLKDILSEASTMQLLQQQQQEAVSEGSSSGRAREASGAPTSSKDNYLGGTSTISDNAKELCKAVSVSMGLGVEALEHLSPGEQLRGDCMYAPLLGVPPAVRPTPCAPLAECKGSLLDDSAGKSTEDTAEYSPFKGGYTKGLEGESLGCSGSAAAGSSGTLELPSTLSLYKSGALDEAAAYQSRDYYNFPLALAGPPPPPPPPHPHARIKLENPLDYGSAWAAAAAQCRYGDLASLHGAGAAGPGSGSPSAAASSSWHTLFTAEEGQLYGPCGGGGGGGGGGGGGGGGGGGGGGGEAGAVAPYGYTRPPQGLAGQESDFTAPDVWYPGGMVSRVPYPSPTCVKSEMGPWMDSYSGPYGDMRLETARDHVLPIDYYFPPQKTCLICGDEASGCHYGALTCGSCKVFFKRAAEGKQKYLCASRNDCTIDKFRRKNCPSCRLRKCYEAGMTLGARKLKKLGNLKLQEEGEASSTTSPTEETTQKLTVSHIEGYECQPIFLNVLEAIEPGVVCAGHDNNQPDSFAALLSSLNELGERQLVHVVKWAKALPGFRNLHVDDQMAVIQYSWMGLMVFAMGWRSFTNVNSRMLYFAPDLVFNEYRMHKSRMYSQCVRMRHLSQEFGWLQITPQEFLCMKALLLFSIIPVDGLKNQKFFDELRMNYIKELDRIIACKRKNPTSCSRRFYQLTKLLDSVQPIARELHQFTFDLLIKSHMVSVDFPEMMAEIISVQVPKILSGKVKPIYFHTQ
Chain of Norway rat Vesicular Monoamine Transporter (VMAT2), neurotransmitter transporter, Slc18a2 (gene 25549) (Q01827 whole entry, looked up): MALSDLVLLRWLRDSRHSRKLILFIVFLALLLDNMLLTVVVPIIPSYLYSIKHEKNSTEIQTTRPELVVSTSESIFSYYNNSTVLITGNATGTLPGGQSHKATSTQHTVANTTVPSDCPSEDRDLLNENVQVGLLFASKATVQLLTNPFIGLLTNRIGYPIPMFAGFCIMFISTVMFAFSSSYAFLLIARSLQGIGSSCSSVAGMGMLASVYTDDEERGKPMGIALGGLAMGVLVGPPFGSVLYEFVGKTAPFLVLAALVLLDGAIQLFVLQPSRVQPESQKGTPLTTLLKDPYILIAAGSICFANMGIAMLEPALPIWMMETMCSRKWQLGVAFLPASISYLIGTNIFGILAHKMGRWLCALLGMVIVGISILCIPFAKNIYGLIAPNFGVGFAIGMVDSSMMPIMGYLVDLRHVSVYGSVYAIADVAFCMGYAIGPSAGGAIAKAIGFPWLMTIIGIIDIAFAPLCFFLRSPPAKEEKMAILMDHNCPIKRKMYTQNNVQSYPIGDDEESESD
Chain of mouse Estrogen Receptor alpha (Era), Esr1 (gene 13982) (P19785 whole entry, looked up): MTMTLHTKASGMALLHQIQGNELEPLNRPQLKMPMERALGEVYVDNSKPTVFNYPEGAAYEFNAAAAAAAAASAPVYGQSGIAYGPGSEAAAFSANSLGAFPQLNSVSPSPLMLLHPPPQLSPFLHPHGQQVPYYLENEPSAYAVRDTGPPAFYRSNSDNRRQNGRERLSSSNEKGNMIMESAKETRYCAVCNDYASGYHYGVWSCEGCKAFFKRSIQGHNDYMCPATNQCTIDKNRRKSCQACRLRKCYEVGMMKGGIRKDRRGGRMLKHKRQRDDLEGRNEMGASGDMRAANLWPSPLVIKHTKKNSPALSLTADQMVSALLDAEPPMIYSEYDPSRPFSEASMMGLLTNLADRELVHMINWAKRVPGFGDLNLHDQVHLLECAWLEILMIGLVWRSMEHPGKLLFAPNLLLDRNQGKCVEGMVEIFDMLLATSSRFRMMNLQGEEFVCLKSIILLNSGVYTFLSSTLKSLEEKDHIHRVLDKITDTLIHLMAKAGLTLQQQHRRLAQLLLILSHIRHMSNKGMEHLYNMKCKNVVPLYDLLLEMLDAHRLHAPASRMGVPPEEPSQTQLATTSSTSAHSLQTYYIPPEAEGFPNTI
Chain of Retinoic acid receptor RXR-alpha (Homo sapiens) (P19793 whole entry, looked up, the tested form may be a part): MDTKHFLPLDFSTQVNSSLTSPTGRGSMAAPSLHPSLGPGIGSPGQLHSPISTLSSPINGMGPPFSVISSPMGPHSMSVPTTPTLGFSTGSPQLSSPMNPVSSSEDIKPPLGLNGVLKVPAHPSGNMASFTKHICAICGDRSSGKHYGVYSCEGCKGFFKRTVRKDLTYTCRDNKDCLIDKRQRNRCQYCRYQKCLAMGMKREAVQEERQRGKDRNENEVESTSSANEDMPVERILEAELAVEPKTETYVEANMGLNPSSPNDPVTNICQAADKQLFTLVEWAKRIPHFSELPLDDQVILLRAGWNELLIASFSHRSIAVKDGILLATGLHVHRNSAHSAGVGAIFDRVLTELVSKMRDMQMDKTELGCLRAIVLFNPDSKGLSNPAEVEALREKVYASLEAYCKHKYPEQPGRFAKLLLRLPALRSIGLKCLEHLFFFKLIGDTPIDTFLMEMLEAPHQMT
Chain of Estrogen receptor (Homo sapiens) (P03372 whole entry, looked up): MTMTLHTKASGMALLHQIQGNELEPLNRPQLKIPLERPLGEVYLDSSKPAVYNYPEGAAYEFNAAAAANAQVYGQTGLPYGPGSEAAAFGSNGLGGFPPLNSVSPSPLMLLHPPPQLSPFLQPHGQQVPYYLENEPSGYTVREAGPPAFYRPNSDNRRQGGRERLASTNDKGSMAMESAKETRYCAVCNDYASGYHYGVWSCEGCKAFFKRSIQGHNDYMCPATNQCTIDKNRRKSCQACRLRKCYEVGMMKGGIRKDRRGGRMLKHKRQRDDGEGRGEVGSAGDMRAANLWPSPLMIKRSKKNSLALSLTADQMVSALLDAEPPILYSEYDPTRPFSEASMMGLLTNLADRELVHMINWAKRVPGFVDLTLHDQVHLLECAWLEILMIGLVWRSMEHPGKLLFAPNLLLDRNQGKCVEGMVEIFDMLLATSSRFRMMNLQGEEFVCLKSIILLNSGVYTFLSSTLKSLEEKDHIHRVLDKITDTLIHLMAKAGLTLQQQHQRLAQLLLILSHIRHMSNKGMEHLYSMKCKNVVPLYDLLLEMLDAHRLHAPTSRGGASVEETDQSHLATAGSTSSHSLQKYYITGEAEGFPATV
Chain of Bile acid receptor (Homo sapiens) (Q96RI1 whole entry, looked up, the tested form may be a part): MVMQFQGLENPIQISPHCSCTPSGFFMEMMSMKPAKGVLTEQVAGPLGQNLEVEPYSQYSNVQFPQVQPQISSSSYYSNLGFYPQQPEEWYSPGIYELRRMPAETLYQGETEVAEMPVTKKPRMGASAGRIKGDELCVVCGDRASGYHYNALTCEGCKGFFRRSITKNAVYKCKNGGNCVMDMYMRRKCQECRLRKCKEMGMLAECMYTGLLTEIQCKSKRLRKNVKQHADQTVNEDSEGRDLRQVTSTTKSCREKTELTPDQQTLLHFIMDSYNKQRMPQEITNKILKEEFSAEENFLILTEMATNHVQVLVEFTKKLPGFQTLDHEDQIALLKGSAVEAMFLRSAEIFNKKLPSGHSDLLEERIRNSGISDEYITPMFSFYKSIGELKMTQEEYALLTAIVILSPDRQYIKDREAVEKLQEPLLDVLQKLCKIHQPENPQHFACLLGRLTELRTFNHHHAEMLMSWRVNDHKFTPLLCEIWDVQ
Chain of guinea pig Sigma Receptor, Non-selective Binding, SIGMAR1 (gene 100135589) (Q60492 whole entry, looked up): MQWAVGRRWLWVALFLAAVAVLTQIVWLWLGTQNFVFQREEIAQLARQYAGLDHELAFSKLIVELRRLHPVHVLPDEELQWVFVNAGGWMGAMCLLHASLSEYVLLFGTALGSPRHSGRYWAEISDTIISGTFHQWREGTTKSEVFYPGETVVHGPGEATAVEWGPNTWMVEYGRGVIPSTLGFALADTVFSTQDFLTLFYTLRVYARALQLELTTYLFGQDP

For `O=C(O)C(Cl)(Cl)Cl`, the call in [1] was inactive.

Regarding `CNC(=O)O/N=C/C(C)(C)S(C)=O` (centres undefined), the compound was classed as inactive in [2], in test [3], in test [4], in test [5] and in [6].

For the compound `C(=NC1CCCCC1)=NC1CCCCC1`, the AC50 in [7] is 30.8 µM (active).

Take `COP(=S)(OC)Oc1ccc(S(=O)(=O)N(C)C)cc1`: the compound was classed as inactive in test [1].

Take `O=[N+]([O-])c1ccc2c3c(cccc13)CC2`: the AC50 in [8] is 18.2 µM (active).

Regarding `O=C(NCO)NCO`, in [2], the AC50 is 25 µM (active). The outcome in test [4] and in test [5] was inactive.

Turning to `O=C(Cl)c1ccc(Cl)cc1`, the compound was classed as inactive in test [1] and in test [9].

Regarding `O=C1CCCN1`, the call in [10], in [4], in test [5] and in test [11] was inactive.

Consider `C=CCc1ccc(OC)cc1`, for which, in test [3], the call was inactive.

In the case of `C=CC(=O)OCCCCCC(C)C`, the outcome in [10], in test [12], in test [3], in test [4], in test [5] and in test [6] was inactive. Further, the outcome in test [11] was inactive.

As for `Clc1nc(Cl)nc(Cl)n1`, the outcome in [4] and in test [5] was inactive.

For `CC(C)OC(=O)Nc1ccccc1`, the AC50 in test [10] was 5.18 µM (active). Besides, the call in test [4], in test [5] and in test [13] was inactive.

On to `CC(C)(C)c1cc(O)ccc1O`, for which the AC50 in [9] was 13.8 µM (active); in test [11] it was 62.2 µM (active). For the same compound, the compound was called inactive in [4], in [5] and in test [6].

Regarding `Cl/C=C/Cl`, the call in test [10], in test [4] and in [5] was inactive.

Take `CCOC(=O)Nc1cccc(OC(=O)Nc2ccccc2)c1`: the concentration at half-maximal activity (AC50) in test [9] is 3.25 µM (active). Moreover, the result in test [10], in [3], in test [4] and in test [5] was inactive.

For `CCCCOCCOC(C)=O`, the result in test [4], in [5], in [6] and in test [11] was inactive.

For the compound `Cc1cc(Cl)ccc1O[C@H](C)C(=O)O`, the compound was called inactive in [9].

With `CNC`, the result in [4] and in [5] was inactive.

Regarding `ClCC(Cl)CCl`, the compound was classed as inactive in test [10] and in test [13].

Consider `O=C(CCl)CCl`, for which the compound was classed as inactive in [10].

On to `CC(=O)C=C(C)C`, for which the AC50 in [4] was 7.47 µM (active); in [5], 22.9 µM (active).

Regarding `O=c1[nH]c(=O)[nH]c(=O)[nH]1`, in test [12], the AC50 is 17.2 µM (active). For the same compound, the result in test [3] was inactive.

As for `O=S(=O)(c1ccc(Cl)cc1)c1ccc(Cl)cc1`, the compound was called inactive in [3], in test [4] and in [5].

On to `COP(=S)(OC)Oc1cc(Cl)c(Cl)cc1Cl`, for which the outcome in [9] was inactive.

Turning to `Cl/C=C\C[N+]12CN3CN(CN(C3)C1)C2`, the compound was classed as inactive in test [3] and in [5]. Moreover, the AC50 in test [4] is 82.2 µM (active).

Regarding `COc1ccc(C=O)cc1OC`, the call in [3], in test [4] and in test [5] was inactive.

As to `c1cc[c]([Hg][c]2ccccc2)cc1`, the result in test [12], in test [3], in test [4] and in test [5] was inactive. The AC50 is 29 µM (active) in test [6] and 51.6 µM (active) in test [11].

Take `N#CN=C(N)N`: the outcome in test [3], in test [4], in [5] and in test [11] was inactive.

`Cc1ccc(N)cc1Cl`: the compound was called inactive in test [4] and in [13]. Moreover, in [5], the AC50 is 0.789 µM (active).

For the compound `ClC(Cl)=C(Cl)C(Cl)=C(Cl)Cl`, the compound was called inactive in test [4] and in test [5].

For `O=C(Cc1ccccc1)c1ccccc1`, the compound was classed as inactive in test [4], in test [5], in test [6] and in test [11].

As to `BrCCBr`, the compound was classed as inactive in test [3], in [4] and in test [5].

With `COc1ccc(C=O)cc1`, the compound was called inactive in test [4] and in test [5].

In the case of `C=C(C)C#N`, the call in [3], in test [4], in test [5] and in test [6] was inactive.

Turning to `CC(=O)c1cc(C(C)(C)C)cc2c1CCC2(C)C`, the result in test [4] and in test [5] was inactive.

Turning to `COP(=O)(OC)OC`, the result in test [12], in [4], in test [5], in test [6], in test [11] and in [13] was inactive.

With `CC(C)c1cccc(C(C)C)c1O`, the result in test [3], in test [4] and in test [5] was inactive.

Regarding `CCC1(c2ccc(N)cc2)CCC(=O)NC1=O` (centres undefined), the compound was classed as inactive in test [12], in test [4], in [5] and in [11].

As to `CCCCCCCCSC(=O)Oc1cc(Cl)nnc1-c1ccccc1`, the call in test [4] and in test [5] was inactive.

`NC(=O)O`: the outcome in test [4] and in [5] was inactive.

With `Oc1c(I)cc(I)cc1I`, in test [9], the AC50 is 25 µM (active).

For `Cc1ccc2ccccc2c1C`, the compound was called inactive in test [12], in test [3], in [4] and in test [5].

Regarding `OCC(O)CCl` (centres undefined), the outcome in test [4], in test [5] and in test [13] was inactive.
